Records with an inconclusive call do not appear. Entries that show only a call come without a potency. The source made the active and inactive calls. Calls come from the whole dose curve; as a rule, active = well fitted activation curve with a large enough effect in the repeat runs; inconclusive = weak or mixed curves, or effect the other way; inactive = no such curve, though single readings can be large or run the other way.
biological target: Estrogen receptor (Homo sapiens) (UniProt P03372); assay: qHTS assay to identify small molecule agonists of the estrogen receptor alpha (ER-alpha) signaling pathway using the BG1 cell line (AID 743079); details: BG1Luc4E2 cells, ERE-luciferase agonist, 22 h; series mostly up to 70.3 µM; note: nearly all actives have a fitted effect of over 20% in size
Sequence (P03372 whole entry, looked up): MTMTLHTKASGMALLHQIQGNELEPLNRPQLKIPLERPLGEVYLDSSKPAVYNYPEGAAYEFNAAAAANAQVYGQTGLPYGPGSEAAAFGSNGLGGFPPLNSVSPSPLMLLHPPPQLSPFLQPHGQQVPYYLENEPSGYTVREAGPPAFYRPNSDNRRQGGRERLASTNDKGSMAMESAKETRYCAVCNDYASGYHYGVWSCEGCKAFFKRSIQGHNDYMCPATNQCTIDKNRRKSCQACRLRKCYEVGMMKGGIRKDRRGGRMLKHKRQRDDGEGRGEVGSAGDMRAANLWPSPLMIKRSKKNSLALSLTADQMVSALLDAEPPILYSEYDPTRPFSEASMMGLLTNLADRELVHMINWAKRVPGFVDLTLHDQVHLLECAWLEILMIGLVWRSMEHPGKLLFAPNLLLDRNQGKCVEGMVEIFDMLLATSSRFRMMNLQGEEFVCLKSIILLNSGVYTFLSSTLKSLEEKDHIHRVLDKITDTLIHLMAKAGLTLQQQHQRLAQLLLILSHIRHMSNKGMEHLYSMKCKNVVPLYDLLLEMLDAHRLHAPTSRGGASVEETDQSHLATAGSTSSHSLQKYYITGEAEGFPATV
Potency is the fitted concentration of half-maximal effect.

| Compound | Potency |
| --- | --- |
| CC(=O)/C=C/c1ccc2c(c1)OCO2 | inactive |
| CC[C@H](C)[C@H]1O[C@]2(C=C[C@@H]1C)C[C@@H]1C[C@@H](C/C=C(\C)[C@@H](O[C@H]3C[C@H](OC)[C@@H](O[C@H]4C[C@H](OC)[C@@H](O)[C@H](C)O4)[C@H](C)O3)[C@@H](C)/C=C/C=C3\CO[C@@H]4[C@H](O)C(C)=C[C@@H](C(=O)O1)[C@]34O)O2 | inactive |
| Cc1cc(SCc2sc(-c3ccc(C(F)(F)F)c(F)c3)nc2C)ccc1OCC(=O)O | inactive |
| O=C(CCl)C(Cl)Cl | 24.6 µM (active) |
| CCCCCCCCCCCCCCC(Br)C(=O)O (stereo not drawn) | inactive |
| O=c1ssc(Cl)c1Cl | inactive |
| Oc1ccc(C2(c3ccc(O)cc3)CCCCC2)cc1 | 0.818 µM (active) |
| CS(=O)(=O)c1ccc(C(=O)C2C(=O)CCCC2=O)c([N+](=O)[O-])c1 | inactive |
| C=CC(=O)OCCCCOC(=O)C=C | inactive |
| CCCCCCCCCCCCBr | inactive |
| C1CCC2CCCCC2C1 (stereo not drawn) | inactive |
| N#CCCC(Br)(C#N)CBr (stereo not drawn) | inactive |
| CCOCCOC(C)=O | inactive |

Source: PubChem BioAssay (Tox21)
